In all, about 39,000 sequences were measured (“fluorescence intensity (a.u.)”: median about 4,300, highest 2% from about 39,000 on). Shown is part of a subset that was picked to be rich in the highest values.

For the assay, the target named is T1, OsSMF1 (Oryza sativa, UniProt Q6ZLB0 1-436).
T1 sequence: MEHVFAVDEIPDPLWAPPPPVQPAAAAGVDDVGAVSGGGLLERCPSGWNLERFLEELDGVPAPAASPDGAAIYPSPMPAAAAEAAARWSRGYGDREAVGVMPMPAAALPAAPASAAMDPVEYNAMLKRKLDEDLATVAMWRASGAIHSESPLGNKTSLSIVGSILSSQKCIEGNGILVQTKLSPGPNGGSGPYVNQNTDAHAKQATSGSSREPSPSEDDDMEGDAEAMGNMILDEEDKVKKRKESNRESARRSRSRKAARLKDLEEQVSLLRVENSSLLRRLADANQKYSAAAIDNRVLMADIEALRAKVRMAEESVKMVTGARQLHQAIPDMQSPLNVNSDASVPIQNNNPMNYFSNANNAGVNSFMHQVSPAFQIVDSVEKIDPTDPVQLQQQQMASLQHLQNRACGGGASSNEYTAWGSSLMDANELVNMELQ
Description: protein-binding microarray (RPBM); PBS, 2% BSA, 51.3 ng/ul salmon testes DNA, 50 uM zinc acetate, 200 nM TF, 25 C, 1 h; high values mean tight binding. The conditions noted are these: protein: recombinant; tags: N-terminal polyhistidine and DsRed monomer fusion (pET32a); chain copies: 2; label: CyDye5-dUTP incorporated in the synthesized complementary strand; 3' TTTTT single-stranded linker to array surface; dsDNA, one strand shown. The method in brief: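 A custom Agilent array was converted to double-stranded form by primer extension with Cy5-dUTP and blocked with 2% BSA. Protein at 200 nM in PBS with 2% BSA, salmon testes DNA and 50 µM zinc acetate was applied for 1 h at 25 °C, followed by washing. The proteins were polyhistidine–DsRed N-terminal fusions of transcription factors, expressed in E. coli BL21-CodonPlus and Ni–NTA-purified. The binding signal is per-feature fluorescence intensity (arbitrary units) from an Axon 4000B scanner.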
Regarding “AAATATAGAGATTTATTAACATAACAGCCTATCCACGTGGCGGAGTCACCTAGTGCAG”, the binding signal was 17200 fluorescence intensity (a.u.).
Next, “CCTTCCAACATGTTTATTATGCATGAGATGTGTGCAACGACGGAGTCACCTAGTGCAG”: 3360 fluorescence intensity (a.u.); “TTCGAGCAACTCTACCTGGATCCAGACCAACCCCAGTAGACGGAGTCACCTAGTGCAG”: 50400 fluorescence intensity (a.u.); “GTTCCACATTTCAGCATTAATGAATTGGCATACGTGATGACGGAGTCACCTAGTGCAG”: 3360 fluorescence intensity (a.u.).
Consider “AATGCTGCAATTTCTCGTTGACTAGACTTCACATGCAGCTCGGAGTCACCTAGTGCAG”, for which the binding signal was 5400 fluorescence intensity (a.u.).
The result for “TGATTTTGTTTTAATACATGCAATCTTTCGATCCAATGGCCGGAGTCACCTAGTGCAG” reads 24000 fluorescence intensity (a.u.); that for “TTCATTCCCAAATGCCACCCGGGCCCACATGTCAGCCTCACGGAGTCACCTAGTGCAG”, 4670 fluorescence intensity (a.u.).
In the case of “TTCAACGGCGCGTGCCGACGTGGCCGCTGCGGCGTGCGTGCGGAGTCACCTAGTGCAG”, the binding signal was 10300 fluorescence intensity (a.u.).
Take “TGAACAATGTTACAAATCACTTTATCGGATGAAGAAATGACGGAGTCACCTAGTGCAG”: the binding signal was 46400 fluorescence intensity (a.u.).
On to “CATGGCCACGTCCGCCACCTTGCGGATGCCGGAGGGTAAGCGGAGTCACCTAGTGCAG”, for which the binding signal was 41400 fluorescence intensity (a.u.).
For the sequence “TTGGCGTGTGTGCAGCATTTGCGGCGGCGGCTGAGAAAGACGGAGTCACCTAGTGCAG”, the binding signal was 31100 fluorescence intensity (a.u.).
With “GTTTAGATGGTGGTTTTGGCTGACGTGTCACCTACGTGGCCGGAGTCACCTAGTGCAG”, the binding signal was 24200 fluorescence intensity (a.u.).
The result for “GGCATGGGTATGGGTCATCACTACCCATGCCCGCTTTGCCCGGAGTCACCTAGTGCAG” reads 4410 fluorescence intensity (a.u.).
Consider “TCCAGATCAAATCCGACGGCCCAGGATACGCCACGTCACCCGGAGTCACCTAGTGCAG”, for which the binding signal is 46700 fluorescence intensity (a.u.).
In the case of “TTACGATATAGTGTGCCAATTGGCACACCTACATTTTAGTCGGAGTCACCTAGTGCAG”, the binding signal is 45700 fluorescence intensity (a.u.).
Regarding “CAAATATATTATCAAAATATATTCAATGCTAAATTTAATGCGGAGTCACCTAGTGCAG”, the binding signal was 5300 fluorescence intensity (a.u.).
The result for “ACACGTGGGTCCACGTAGGCGACACGTCAATGCCACGTCACGGAGTCACCTAGTGCAG” reads 55900 fluorescence intensity (a.u.).
For the sequence “GGCCTTGCCACGAGCCCACGAGAGGTTTGGTTGATGGGCCCGGAGTCACCTAGTGCAG”, the binding signal was 46500 fluorescence intensity (a.u.).
On to “ACAAACCAACCAACCCTCCTCGCCGCGGCCGCCGCCACCGCGGAGTCACCTAGTGCAG”, for which the binding signal was 3400 fluorescence intensity (a.u.).
For the sequence “AAAACTTGCAACTGCAATTCATGTCAATTTGCCACATCACCGGAGTCACCTAGTGCAG”, the binding signal is 13200 fluorescence intensity (a.u.).
On to “CCTCAGGCCGCCTCTCGTGCTGTACACGTAGGATAGCTACCGGAGTCACCTAGTGCAG”, for which the binding signal is 46200 fluorescence intensity (a.u.).
As for “TCCAAAATATTAGCATGGCACAGATTGGCACTACCCTTGTCGGAGTCACCTAGTGCAG”, the binding signal was 3280 fluorescence intensity (a.u.).
As to “GATTAAAACCAAAACTCATGATGGAAGTGGATGCATTTGCCGGAGTCACCTAGTGCAG”, the binding signal was 25500 fluorescence intensity (a.u.).
As for “GAGTTGTCAAGGGATGTCATCCCGACGTCAACACGATGGCCGGAGTCACCTAGTGCAG”, the binding signal was 4620 fluorescence intensity (a.u.).
Next, “CAGTTCCCAGCTGGACCTCCGACCTCCTACCTCCTCACCTCGGAGTCACCTAGTGCAG”: 3340 fluorescence intensity (a.u.).
With “ATCTTTAGTCCCGGATTGGTAGTTCCGGTTTGAAAACCGGCGGAGTCACCTAGTGCAG”, the binding signal is 3760 fluorescence intensity (a.u.).
For “TCCGCGGCCCCGCTGGCCCACACGCATGCGTCCAAACAGCCGGAGTCACCTAGTGCAG”, the binding signal was 3940 fluorescence intensity (a.u.).
On to “TGAATCCACAGCCACGCCACGCGGCCCATGCCTACGCCTCCGGAGTCACCTAGTGCAG”, for which the binding signal was 4000 fluorescence intensity (a.u.).
As for “TTCTCCCACCGCATCCTCTCTCCCCTTGAGTATTTACTTTCGGAGTCACCTAGTGCAG”, the binding signal is 3420 fluorescence intensity (a.u.).
Consider “AGCGGTTTCGCTGACGTGGCGGTTAGGTGGCATTTGAATTCGGAGTCACCTAGTGCAG”, for which the binding signal is 23800 fluorescence intensity (a.u.).
As to “GTATCCATATATCCGATATGACACGCCAAAACTTTACACCCGGAGTCACCTAGTGCAG”, the binding signal is 4870 fluorescence intensity (a.u.).
Regarding “GACGTGATAAAGAAGTTCAGATTTAGAAATAAATTTGAAGCGGAGTCACCTAGTGCAG”, the binding signal was 3820 fluorescence intensity (a.u.).
As for “GGGTCATTTGTCCCTTTCTGGAATGAAGTGCTTTGTAAAACGGAGTCACCTAGTGCAG”, the binding signal was 33100 fluorescence intensity (a.u.).
Take “CCCAAAGCTGACGTACAGCACCGACCCGGTCGGCTGCTCGCGGAGTCACCTAGTGCAG”: the binding signal is 4200 fluorescence intensity (a.u.).
Take “GAGGGGTTACGCGTTAGGCGCTGCCACGTGTATCGATCGGCGGAGTCACCTAGTGCAG”: the binding signal was 21900 fluorescence intensity (a.u.).
As to “TCCTCCCACGCTTCTTCTTCTTCTTCTTCTTCCCTTTCCCCGGAGTCACCTAGTGCAG”, the binding signal is 9800 fluorescence intensity (a.u.).
For “ACACTTATCGACGTGCCAGCGCGACGCAATATGCTCCGATCGGAGTCACCTAGTGCAG”, the binding signal is 5400 fluorescence intensity (a.u.).
With “CTACACACGAGACGTGCAAACCTGCAGATTTTGTTACTTGCGGAGTCACCTAGTGCAG”, the binding signal was 4830 fluorescence intensity (a.u.).
For “CTTTGTCTTAGTATGGTGACTGGTTGCAAATTGATTTGGTCGGAGTCACCTAGTGCAG”, the binding signal was 3410 fluorescence intensity (a.u.).
The result for “AAAAGCAAAAGCAAAAGAAACACGTCCTTATTCCTCTCTCCGGAGTCACCTAGTGCAG” reads 3910 fluorescence intensity (a.u.); that for “GTCCTAAAGTACTTATTGTGTCCGGTTTTGGTTAGTTAAGCGGAGTCACCTAGTGCAG”, 3210 fluorescence intensity (a.u.); that for “CACCCGACTCAGATACCCGAATCCACGTCAGCCCAGAGCCCGGAGTCACCTAGTGCAG”, 14300 fluorescence intensity (a.u.).
